Calls of active or inactive are those of the source.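 How the source made its calls, unless noted: active means NADPH fluorescence slope more negative than the mean of all samples by about 3 SD, 99.7% confidence; inactive means the rest.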
Experiments:
[1] = inhibitors of TNFa-induced NFkB p65 translocation, primary screen, imaging, HUVEC, MLSMR starter and 10KST1 sets (AID 438;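 active means inhibition above 20% together with a positive visual image hit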;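 further: compound added about 3h40 before a 20 min TNFalpha stimulation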;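 on inhibition: signal is the nuclear over cytoplasmic p65 intensity ratio per well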); details: HUVEC TNFa-induced p65 nuclear translocation; cell count: measured here: nuclei count (cytotoxicity indicator), at 2.08 µM; inhibition: at 2 µM, stronger effect = higher value, 0% TNFa-plus-vehicle, 100% no-TNFa wells
[2] = reduction of polyQ htt aggregates in cells – imaging, exon1htt(103Q)mCFP cells, high-content imaging, primary screen (AID 483;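 active means visual image review flags a hit and inhibition of aggregation exceeds 20%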;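 further: compound exposure lasted 3 days before fixation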;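 on nuclei count: percent of the per-plate median nuclei count of sample wells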); details: exon1htt(103Q)mCFP cell line, aggregate imaging, at 2 µM; inhibition of aggregation: stronger effect = higher value; nuclei count: measured here: cell count, toxicity
[3] = endothelial E-selectin expression blockers – imaging, HUVEC, immunofluorescence, MLSMR starter and 10KST1 sets, primary screen (AID 487;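 active means visually confirmed hit in the image check and inhibition above 20%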;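 on inhibition: signal is fraction of cell area covered by stained E-selectin grains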;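 on nuclei count: 100% = median nuclei count of all wells on the same plate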); details: HUVEC TNFalpha-induced E-selectin immunofluorescence imaging, at 2 µM; inhibition: stronger effect = higher value; nuclei count: measured here: cell number, toxicity
[4] = target: Voltage-gated potassium channel subunit beta-2 (Rattus norvegicus) (UniProt P62483); assay: inhibitors of rat Kvbeta2 reductase activity – biochemical, NADPH fluorescence, primary screen (AID 622;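 active means fluorescence slope higher than the sample average by over 3 SD, cut at about -0.22 in these data, passing the limit was not always enough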;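 further: slope of raw intensity against log time taken from 70 to 1610 s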); details: recombinant KvBeta, 4-cyanobenzaldehyde reduction, at 10 µM, stronger effect = higher value
[5] = target: Voltage-gated potassium channel subunit beta-2 (Rattus norvegicus) (UniProt P62483); assay: enhancers of rat Kvbeta2 NADPH turnover – biochemical, NADPH fluorescence, primary screen (AID 623); details: Recombinant KvBeta, NADPH fluorescence decrease slope, 10 min; at 10 µM; stronger effect = lower value;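 further: fluorescence intensity change per second fitted from 20 to 320 s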
[6] = target: Alpha-2C adrenergic receptor (Homo sapiens) (UniProt P18825); assay: compounds altering alpha2C-coupled GIRK flux – cell-based, HEK293 alpha2C/GIRK1/2, thallium flux, primary screen (AID 624;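 active means fluorescence slope after compound addition differing from the mean of all screened samples at 99.7% confidence, in either direction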;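 further: slope of fluorescence ratio to pre-addition baseline per second over 15 to 24 s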); details: thallium flux BTC fluorescence, at 10 µM, actives lie on both sides
[7] = blockers of RIG-like receptor reporter activation – cell-based, Sendai virus stimulus, luciferase, 10K MLSCN set, TLR/RLR signaling modifier project, primary screen (AID 602276;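 active means inhibition at or above 50% at 10 µM; inactive means inhibition below 50%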;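 further: firefly luciferase from ISG56 promoter only with Renilla not read in this screen; 0% = Sendai virus plus DMSO and 100% = medium plus DMSO without virus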); details: HEK293 RL24 IRF3 luciferase reporter, at 10 µM, stronger effect = higher value
[8] = TLR3 IRF3 reporter activation blockers – cell-based, poly I:C stimulus, luciferase, 10K MLSCN set, primary screen (AID 602277;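 active means inhibition of the reporter signal at or above 50%; inactive means inhibition below 50%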); details: HEK293-TLR3 RL24 IRF3 luciferase reporter, at 10 µM, stronger effect = higher value

Sequence of Alpha-2C adrenergic receptor (Homo sapiens) (P18825 whole entry, looked up): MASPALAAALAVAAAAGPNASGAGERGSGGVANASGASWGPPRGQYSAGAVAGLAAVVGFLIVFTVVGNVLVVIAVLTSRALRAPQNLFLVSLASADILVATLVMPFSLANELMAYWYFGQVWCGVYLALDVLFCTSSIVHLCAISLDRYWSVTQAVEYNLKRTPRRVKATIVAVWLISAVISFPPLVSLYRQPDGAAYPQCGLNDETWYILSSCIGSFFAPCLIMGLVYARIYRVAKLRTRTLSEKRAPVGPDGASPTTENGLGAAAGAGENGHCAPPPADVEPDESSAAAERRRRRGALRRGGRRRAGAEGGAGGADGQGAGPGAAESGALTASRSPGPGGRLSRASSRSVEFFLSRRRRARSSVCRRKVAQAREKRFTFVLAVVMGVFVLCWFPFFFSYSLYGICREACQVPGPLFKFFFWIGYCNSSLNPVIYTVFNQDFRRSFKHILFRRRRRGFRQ
Sequence of Voltage-gated potassium channel subunit beta-2 (Rattus norvegicus) (P62483 whole entry, looked up): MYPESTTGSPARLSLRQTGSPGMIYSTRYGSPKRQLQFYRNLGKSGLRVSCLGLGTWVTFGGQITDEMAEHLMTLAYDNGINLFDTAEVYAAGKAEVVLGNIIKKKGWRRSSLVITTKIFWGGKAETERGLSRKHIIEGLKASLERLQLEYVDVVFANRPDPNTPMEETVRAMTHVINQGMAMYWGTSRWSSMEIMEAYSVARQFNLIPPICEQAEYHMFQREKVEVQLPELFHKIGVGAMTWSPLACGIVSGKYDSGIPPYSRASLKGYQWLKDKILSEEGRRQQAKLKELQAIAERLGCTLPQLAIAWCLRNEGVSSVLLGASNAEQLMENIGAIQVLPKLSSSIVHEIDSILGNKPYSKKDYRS

Compound | cell count [1] | inhibition [1] | inhibition of aggregation [2] | nuclei count [2] | inhibition [3] | nuclei count [3] | fluorescence slope [4] | NADPH fluorescence slope [5] | slope [6] | inhibition [7] | inhibition [8]
COc1ccc(C)cc1S(=O)(=O)N(C)CC(=O)Nc1ccc2c(c1)OCO2 | 505 | -15.7% (inactive) | 8.7% (inactive) | 94.7% | 26.3% (inactive) | 84.9% | -0.616 (inactive) | -5e-05 (inactive) | 0.00341 (inactive) | 12.3% (inactive) | 12.3% (inactive)
CCN(CC(=O)NCc1cccs1)C(=O)c1cc(S(=O)(=O)N2CCOCC2)ccc1C | 591 | -9.6% (inactive) | -22.2% (inactive) | 107% | -82.2% (inactive) | 136% | -0.466 (inactive) | -3.7e-05 (inactive) | 0.00388 (inactive) | 1.74% (inactive) | 27.8% (inactive)
CCOC(=O)c1c(NC(=O)c2cccs2)sc2c1CCN(C(=O)OCC)C2 | 416 | -2% (inactive) | -6.8% (inactive) | 99.7% | 14.8% (inactive) | 115% | -0.192 (active) | -6.6e-05 (inactive) | 0.0082 (inactive) | 10.1% (inactive) | -1.84% (inactive)
CC(C)(C)c1ccc2c(c1)OCC(C(=O)O)O2 (stereo not drawn) | 448 | 2% (inactive) | -7.2% (inactive) | 110% | 14.6% (inactive) | 90.7% | -0.547 (inactive) | 5.5e-05 (inactive) | 0.00589 (inactive) | -8.63% (inactive) | 4.32% (inactive)
O=c1cc(CN2CCN(c3ccc(F)cc3)CC2)nc2sccn12 | 280 | 3.4% (inactive) | 19.5% (inactive) | 95% | -8.5% (inactive) | 109% | -0.477 (inactive) | 2.3e-05 (inactive) | 0.00346 (inactive) | -6.74% (inactive) | 0.252% (inactive)
CCCCOC(=O)c1cccc(NC(=O)CC)c1 | 667 | -22.3% (inactive) | -8.8% (inactive) | 97.1% | 16.4% (inactive) | 110% | -0.557 (inactive) | 4e-05 (inactive) | 0.00523 (inactive) | -34.7% (inactive) | -123% (inactive)
CCCCc1ccc(NC(=O)C2CCCO2)cc1 (stereo not drawn) | 387 | -1.8% (inactive) | -7.2% (inactive) | 105% | -122% (inactive) | 98.5% | -0.376 (inactive) | -3e-05 (inactive) | 0.00635 (inactive) | -42.7% (inactive) | -136% (inactive)
Nc1cccc2c1C(=O)N(c1ccccc1)C2=O | 560 | 1.8% (inactive) | -6% (inactive) | 87.9% | 13.9% (inactive) | 107% | -0.0636 (active) | -2.2e-06 (inactive) | 0.00303 (inactive) | -20.4% (inactive) | -40.4% (inactive)
O=C(CSc1nnc(-c2ccccc2)o1)N1CCc2ccccc2C1 | 400 | -4.2% (inactive) | 2.7% (inactive) | 101% | -104% (inactive) | 121% | -0.382 (inactive) | -6.2e-05 (inactive) | 0.00577 (inactive) | 7.64% (inactive) | 22.9% (inactive)
CCOC(=O)N1CCN(C(=O)COc2cc(=O)n(C)c3ccccc23)CC1 | 341 | 1.7% (inactive) | -0.1% (inactive) | 94.2% | 1.7% (inactive) | 118% | -0.565 (inactive) | 4.1e-05 (inactive) | 0.00524 (inactive) | -5.65% (inactive) | -23.1% (inactive)
CC(C)(C)c1cc(NS(=O)(=O)c2ccc3c(c2)OCCO3)on1 | 574 | -2.4% (inactive) | 5.3% (inactive) | 104% | -81.6% (inactive) | 167% | -0.586 (inactive) | -2.5e-06 (inactive) | 0.0066 (inactive) | 11.1% (inactive) | 20.1% (inactive)
CCCc1cc(Nc2cccc(OC)c2)n2ncnc2n1 | 708 | -9.9% (inactive) | -22.9% (inactive) | 100% | -8.3% (inactive) | 111% | -0.321 (inactive) | -3e-05 (inactive) | 0.00589 (inactive) | 12.1% (inactive) | 16.3% (inactive)
CC(C)c1ccc(CNc2ccc(N3CCOCC3)cc2)cc1 | 700 | -11.3% (inactive) | -26.2% (inactive) | 117% | -54.6% (inactive) | 119% | -0.316 (inactive) | -4.8e-05 (inactive) | 0.00466 (inactive) | -21.7% (inactive) | -43.5% (inactive)
Cc1cccc(-n2ncc3c(N)ncnc32)c1 | 622 | 9.1% (inactive) | -51.6% (inactive) | 6% | -12.6% (inactive) | 110% | -0.596 (inactive) | -2.7e-05 (inactive) | 0.0039 (inactive) | -20.5% (inactive) | -80.6% (inactive)
Cc1ccc(Nc2nc(Oc3ccc(=O)[nH]n3)nc(N(C)C)n2)cc1 | 377 | 2.8% (inactive) | 13.2% (inactive) | 101% | -65.6% (inactive) | 111% | -0.498 (inactive) | -4.2e-05 (inactive) | 0.00563 (inactive) | 8.86% (inactive) | 11.8% (inactive)
COc1ccc2[nH]c(=O)c(CN(Cc3cccs3)Cc3nnnn3C(C)(C)C)cc2c1 | 713 | 29.2% (inactive) | 1.1% (inactive) | 111% | 12.5% (inactive) | 88.8% | -0.417 (inactive) | -3.6e-05 (inactive) | 0.00579 (inactive) | 10% (inactive) | 7.17% (inactive)
COc1cccc(NC(=O)CSc2nnnn2C(C)C)c1 | 738 | 6.1% (inactive) | -20.3% (inactive) | 109% | -4.8% (inactive) | 123% | -0.538 (inactive) | -9e-05 (inactive) | 0.00723 (inactive) | 0.303% (inactive) | -4.86% (inactive)
O=C(OCc1nnc(-c2ccccc2)o1)c1ccc2ccccc2n1 | 457 | -3.1% (inactive) | -11.6% (inactive) | 95.8% | -165% (inactive) | 106% | -0.565 (inactive) | 7e-05 (inactive) | 0.00433 (inactive) | -29.8% (inactive) | -34.4% (inactive)
COCCCNC(=O)c1ccc(CS(=O)(=O)c2ccc(OC)cc2)o1 | 696 | -8.1% (inactive) | 5.6% (inactive) | 101% | -54.8% (inactive) | 115% | -0.519 (inactive) | -5.8e-05 (inactive) | 0.00615 (inactive) | 7.18% (inactive) | 13.8% (inactive)
COc1ccc(C(O)Cn2c(=N)n(CCCN(C)C)c3ccccc32)cc1 (stereo not drawn) | 569 | -12.9% (inactive) | -27.4% (inactive) | 85.7% | -30.3% (inactive) | 112% | -0.587 (inactive) | 2.2e-05 (inactive) | 0.00727 (inactive) | -10.7% (inactive) | -0.929% (inactive)
COCCN(C(=O)CNC(=O)c1ccco1)C(C(=O)NC1CCCCC1)c1cccc(OC)c1 (stereo not drawn) | 650 | -9.5% (inactive) | 15.9% (inactive) | 104% | 37% (inactive) | 101% | -0.444 (inactive) | -2e-05 (inactive) | 0.00264 (inactive) | 5.23% (inactive) | 36.9% (inactive)
Cn1c(=O)c2c(nc(NCc3ccco3)n2C/C=C/c2ccccc2)n(C)c1=O | 256 | 8.8% (inactive) | 6.1% (inactive) | 99.5% | -65.5% (inactive) | 118% | -0.637 (inactive) | 3.3e-05 (inactive) | 0.00629 (inactive) | 14.8% (inactive) | 18.9% (inactive)
O=C(C(Cc1ccccc1)n1cccc1)N1CCCCCC1 (stereo not drawn) | 690 | -1.6% (inactive) | 8.2% (inactive) | 104% | -42.3% (inactive) | 115% | -0.517 (inactive) | -1.7e-05 (inactive) | 0.00572 (inactive) | 3.28% (inactive) | 25.3% (inactive)
NC(=O)c1c(NC(=O)Cc2cccs2)sc2c1CCC2 | 537 | -17.1% (inactive) | 12.6% (inactive) | 109% | -43% (inactive) | 150% | -0.483 (inactive) | -6.1e-05 (inactive) | 0.00572 (inactive) | -14.3% (inactive) | -35.7% (inactive)
CC(=O)N1CCN(S(=O)(=O)c2ccc(S(=O)(=O)NCC(C)C)cc2)CC1 | 641 | 1.6% (inactive) | 5.2% (inactive) | 102% | -10.2% (inactive) | 110% | -0.399 (inactive) | -3.9e-05 (inactive) | 0.00517 (inactive) | 14.8% (inactive) | 12.6% (inactive)
CCc1ccc(C(=O)NC2CCCCC2)s1 | 355 | -1.2% (inactive) | 0.6% (inactive) | 98.5% | 11.7% (inactive) | 104% | -0.523 (inactive) | -4.3e-05 (inactive) | 0.00428 (inactive) | -41.5% (inactive) | -96.5% (inactive)
CCC1(CC)C(=O)N(C)C(=O)NC1=NCc1ccccc1 | 512 | -4.7% (inactive) | -9.9% (inactive) | 107% | 24.4% (inactive) | 96.9% | -0.334 (inactive) | 2e-05 (inactive) | 0.0048 (inactive) | 18.2% (inactive) | 12.1% (inactive)
COc1cccc(C(=O)Nc2ccc(NC(C)=O)cn2)c1 | 759 | -4.3% (inactive) | -0.2% (inactive) | 96.3% | -84.7% (inactive) | 123% | -0.469 (inactive) | -5.3e-05 (inactive) | 0.00617 (inactive) | -36.2% (inactive) | -56% (inactive)

From PubChem BioAssay
